High-throughput results deposited in PubChem BioAssay by NMMLSC.
Compounds with a hit are over-represented: about 1.2% of the library has one in this group of screens.
RGS8-Gao – modulates binding of RGS8 to human Galphao. P09471. response (percent of control binding), % at 10 µM. multiplexed bead flow cytometry; actives lie on both sides. hit rate 0.34% among 220,000; in the data active means response below about 60% or above about 140%; inactive means in between;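 further: Galphao activated as the GDP aluminium fluoride complex binding bead-coupled RGS8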
Target sequence (P09471 whole entry, looked up): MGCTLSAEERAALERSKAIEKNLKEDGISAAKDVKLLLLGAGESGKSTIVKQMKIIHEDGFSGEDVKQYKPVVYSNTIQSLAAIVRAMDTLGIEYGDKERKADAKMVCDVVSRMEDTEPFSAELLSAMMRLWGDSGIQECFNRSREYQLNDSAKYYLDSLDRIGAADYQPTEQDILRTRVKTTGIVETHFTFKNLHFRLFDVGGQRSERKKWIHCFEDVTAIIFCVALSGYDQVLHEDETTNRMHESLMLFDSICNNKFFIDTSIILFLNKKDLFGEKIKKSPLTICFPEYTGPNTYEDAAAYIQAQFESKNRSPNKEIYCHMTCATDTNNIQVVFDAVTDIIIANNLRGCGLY
RGS16-Gao – RGS16-Galphao interaction regulator (human). hit rate 0.38% among 220,000. bead-based flow cytometry RGS16-Galphao binding, fluorescence; actives lie on both sides. O15492+P09471. binding response (% of control), % at 10 µM;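 further: Galphao activated by GDP with aluminum fluoride before binding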
Target sequence (O15492 whole entry, looked up): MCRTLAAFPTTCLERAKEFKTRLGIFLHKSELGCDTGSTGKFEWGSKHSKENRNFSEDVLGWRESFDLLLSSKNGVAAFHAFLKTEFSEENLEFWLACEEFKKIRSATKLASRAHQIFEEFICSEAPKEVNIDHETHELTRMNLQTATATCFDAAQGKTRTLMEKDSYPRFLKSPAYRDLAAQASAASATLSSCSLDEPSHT
Target sequence (P09471 whole entry, looked up): as the sequence (P09471 whole entry, looked up) above
GSH fluor – GSH bead compound fluorescence profile. GSH beads flow cytometry, compound fluorescence 488/530 nm; active compounds read high. AID 1776. fluorescence (KMESF) at 10 µM. hit rate 0.25% among 190,000; in the data active means fluorescence above about 89;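 further: glutathione beads carrying GST-tagged Bcl family fusion proteins plus one bare bead set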
Avidin bead fluor – compound fluoresces at 488/530 nm on avidin beads | compound fluorescence 488/530 nm, flow cytometry; active compounds read high | fluorescence (KMESF) at 10 µM | hit rate 0.38% among 220,000 | AID 1775; in the data active means fluorescence above about 47
RGS7-Gao – human RGS7-Galphao interaction regulation; Multiplexed bead flow cytometry, RGS7-Galphao binding; actives lie on both sides; binding response (% of control), % at 10 µM; P09471; hit rate 0.35% among 220,000; AID 1439; in the data active means binding response below about 49% or above about 150%; inconclusive means no clear call, values can overlap the other calls; inactive means in between;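 further: fluorescent Galphao held in activated GDP-AlF4 state binding bead-coupled RGS7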
RGS4-Gao reg – human RGS4-Galphao interaction regulation | AID 1415 | hit rate 0.33% among 220,000 | binding response (% of control), % at 10 µM | Multiplexed bead flow cytometry, RGS4-Galphao binding; actives lie on both sides; in the data active means binding response below about 49% or above about 150%; inactive means in between;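 further: fluorescent Galphao activated with aluminum fluoride binding bead-coupled RGS4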
RGS4-Gao HTS – regulators of human RGS4-Galphao interaction; AID 1504; multiplexed bead flow cytometry, RGS–Galpha-o binding; shares compounds with RGS16-Gao; hit rate 99% among 1,600; RGS4–Galpha-o binding response, % at 10 µM;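 further: fluorescently labeled Galpha-o bound to GDP with aluminium fluoride binding biotinylated RGS beads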
Avidin counter – biotin-avidin bead binding disruption counter-screen; shares compounds with RGS16-Gao; streptavidin beads, fluorescein-biotin binding, flow cytometry; inhibition, % at 10 µM; 1,700 tested, under 10 active; AID 1783;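 active means inhibition above 50%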;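 further: median green fluorescence of gated singlet beads compared with DMSO control wells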
RGS8-Gao single – RGS8-Galphao interaction regulation, single point confirmation; hit rate 3% among 1,700; shares compounds with RGS16-Gao; bead-based flow cytometry RGS8-Galphao binding, fluorescence; actives lie on both sides; AID 1836; binding response (% of control), % at 10 µM; in the data active means binding response below about 72% or above about 130%; inactive means in between;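 further: Galphao activated as GDP AlF4 complex before binding bead RGS8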
RGS7-Gao single – confirmation of regulators of human RGS7-Galphao interaction. shares compounds with RGS16-Gao. bead-based flow cytometry RGS7-Galphao binding; actives lie on both sides. hit rate 7.8% among 1,700. response (percent of control binding), % at 10 µM. AID 1837; in the data active means response below about 75% or above about 130%; inactive means in between;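 further: fluorescent Galphao activated with GDP and aluminum fluoride binding bead-coupled RGS7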
RGS16-Gao conf – RGS16-Galphao interaction regulation, single point confirmation | bead-based flow cytometry, RGS16-Galphao binding; actives lie on both sides | shares compounds with RGS16-Gao | hit rate 4% among 1,700 | response (% of control binding), % at 10 µM; in the data active means response below about 74% or above about 130%; inactive means in between;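 further: Galphao activated as the GDP aluminium fluoride complex binding bead-coupled RGS16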
RGS4-Gao single – RGS4-Galphao interaction regulation, single point confirmation | shares compounds with RGS16-Gao | RGS4-Galphao binding, multiplexed bead flow cytometry; actives lie on both sides | binding response (% of control), % at 10 µM | hit rate 4% among 1,700; in the data active means binding response below about 74% or above about 130%; inactive means in between
RGS19-Gao conf – confirmation of regulators of human RGS19-Galphao interaction; shares compounds with RGS16-Gao; hit rate 5% among 1,700; response (percent of control binding), % at 10 µM; bead-based flow cytometry RGS19-Galphao binding; actives lie on both sides; in the data active means response below about 50% or above about 160%; inactive means in between
Large screens that a line does not name were inactive (follow-up assays come after a bar, where shown); [ ] = dose if it differs, or a comment. Unless noted, how the calls were made is not given here.

O=c1[nH]cnc2c1oc1ccccc12	RGS8-Gao 143[activator] | RGS4-Gao HTS 117 | Avidin counter inactive | RGS8-Gao single inactive | RGS7-Gao single inactive | RGS16-Gao conf inactive | RGS4-Gao single inactive | RGS19-Gao conf inactive
COc1ccc(C(=O)NC(=O)Nc2ncccc2C)cc1	RGS16-Gao 2.9 | RGS4-Gao HTS 77 | Avidin counter inactive | RGS8-Gao single inactive | RGS7-Gao single inactive | RGS16-Gao conf inactive | RGS4-Gao single inactive | RGS19-Gao conf inactive
CC(C)C(c1nnnn1Cc1ccccc1)N1CCN(Cc2ccc3c(c2)OCO3)CC1 (stereo not given)	none
O=S(=O)(c1cnc(Cl)c(Br)c1)N1CCN(c2ncccn2)CC1	RGS7-Gao inconclusive (no result: GSH fluor)
COC(=O)CCC(=O)NNC(=O)c1ccc(Cl)cc1Cl	Avidin bead fluor 113, RGS7-Gao 175[activator] | RGS4-Gao HTS 104
CC1(C)CCC(C)(C)NC(=S)N1	RGS16-Gao 15 | RGS4-Gao HTS 99 | Avidin counter inactive | RGS8-Gao single inactive | RGS7-Gao single 71 | RGS16-Gao conf inactive | RGS4-Gao single inactive | RGS19-Gao conf inactive
Nc1nc(-c2ccccc2)[nH]c(=O)c1N	none | Avidin counter inactive | RGS8-Gao single inactive | RGS7-Gao single inactive | RGS16-Gao conf inactive | RGS4-Gao single inactive | RGS19-Gao conf inactive
CCOc1ccccc1C(=O)NC(C(=O)Nc1cccc(S(N)(=O)=O)c1)C(C)C (stereo not given)	none
CCN1CCN(C(=O)C2CCC(CNS(=O)(=O)c3ccccc3)CC2)CC1 (stereo not given)	none (no result: RGS8-Gao, RGS16-Gao, Avidin bead fluor, RGS7-Gao, RGS4-Gao reg) | Avidin counter inactive | RGS8-Gao single inactive | RGS7-Gao single inactive | RGS16-Gao conf inactive | RGS4-Gao single inactive | RGS19-Gao conf inactive
CCOC(=O)c1c(C)[nH]c(C)c1C(=O)CSc1nc2ccccc2c(=O)n1-c1ccc(CC)cc1	none
CCC(C(=O)O)n1nc(-c2ccccc2)c2cc(Cl)ccc21 (stereo not given)	none
CCCc1nnc(SCc2ccc(C(=O)OC)o2)n1N	none
Cc1cc(NC(=O)c2ccc(C)s2)n(-c2nc3ccccc3[nH]2)n1	RGS8-Gao 12, RGS16-Gao 0.3, RGS7-Gao 13, RGS4-Gao reg 14 | Avidin counter inactive | RGS8-Gao single inactive | RGS7-Gao single inactive | RGS16-Gao conf inactive | RGS4-Gao single inactive | RGS19-Gao conf inactive
Cc1ccc(S(=O)(=O)N2CCC(C(=O)NNC(=O)c3ccc(F)cc3)CC2)cc1	none
Cc1cc(NC(=O)CCC(=O)N(c2ccc(F)cc2)C(C(=O)NC2CCCC2)c2ccncc2)no1 (stereo not given)	none
O=C(Cn1nnc(-c2ccccc2F)n1)NCc1ccco1	none
Cc1sc(NC(=O)c2cccs2)c(C(=O)OC(C)C)c1C	GSH fluor 102
COc1ccccc1OCCOCCOc1ccc(C)cc1Br	RGS16-Gao 21.7 | RGS4-Gao HTS 88.6 | Avidin counter inactive | RGS8-Gao single inactive | RGS7-Gao single inactive | RGS16-Gao conf inactive | RGS4-Gao single inactive | RGS19-Gao conf inactive
O=C(C1CCC(CNS(=O)(=O)c2cccs2)CC1)N1CCCCC1 (stereo not given)	none
CNc1nc(-c2ccc3c(c2)CCN3C(=O)c2ccc(F)cc2)cs1	none
CCN(CC)S(=O)(=O)c1cc(C(=O)Oc2cccc(-c3cnc4ccccc4n3)c2)ccc1Br	RGS8-Gao 11, RGS16-Gao -29, RGS7-Gao -8.5, RGS4-Gao reg -30 | Avidin counter inactive | RGS8-Gao single inactive | RGS7-Gao single inactive | RGS16-Gao conf inactive | RGS4-Gao single inactive | RGS19-Gao conf inactive
CC(=O)Oc1ccc2oc(C)c(C(=O)N3CCOCC3)c2c1	none
Cc1cc(C)n2nc(CC(=O)NCc3ccccc3Cl)nc2n1	none
CC1Cc2cc(/C(O)=C3/C(=O)C(=O)N(CC4CCCO4)C3c3ccco3)ccc2O1 (stereo not given)	Avidin bead fluor 110, RGS7-Gao 186[activator] | RGS4-Gao HTS 115 | Avidin counter inactive | RGS8-Gao single inactive | RGS7-Gao single inactive | RGS16-Gao conf inactive | RGS4-Gao single inactive | RGS19-Gao conf inactive
c1ccc(-c2csc(Nc3ccc4c(c3)OCCO4)n2)cc1	RGS8-Gao 55, RGS7-Gao 50 | RGS4-Gao HTS 91 | Avidin counter inactive | RGS8-Gao single inactive | RGS7-Gao single inactive | RGS16-Gao conf inactive | RGS4-Gao single inactive | RGS19-Gao conf inactive
CCCNC(=O)CN(c1cccc(F)c1)S(C)(=O)=O	RGS8-Gao 155.3[activator] | RGS4-Gao HTS 125.6 | Avidin counter inactive | RGS8-Gao single inactive | RGS7-Gao single inactive | RGS16-Gao conf inactive | RGS4-Gao single inactive | RGS19-Gao conf inactive
O=C(N[C@@H](Cc1ccc(O)cc1)C(=O)O)c1ccc(C(F)(F)F)cc1	RGS7-Gao 152.2[activator] | RGS4-Gao HTS 138.4 | Avidin counter inactive | RGS8-Gao single inactive | RGS7-Gao single inactive | RGS16-Gao conf inactive | RGS4-Gao single inactive | RGS19-Gao conf inactive
O=c1c2ccccc2c(C=NC2CCS(=O)(=O)C2)c(O)n1-c1ccccc1 (stereo not given)	none
CCc1ccc(S(=O)(=O)/N=C2/C=C(Sc3ncn[nH]3)C(=O)c3ccccc32)cc1	RGS16-Gao 24.3 | RGS4-Gao HTS 91.8
CCOC(=O)c1ccc(S(=O)(=O)N2CCN(S(=O)(=O)CC)CC2)cc1	none
Cc1ccc(C2=NN(CC(=O)NCc3cccs3)C(=O)CC2)cc1	none
